Measured values as given in PubChem BioAssay (Tox21).
Records with an inconclusive call do not appear. Active and inactive are the calls of the source. Calls follow the shape of the full dose curve.

Legend:
[1] = target: Acetylcholinesterase (Homo sapiens) (UniProt P22303); assay: Acetylcholinesterase (AChE) small molecule antagonists: colormetric cell-based qHTS assay (AID 1347395); also: nearly all actives have a fitted effect of over 30% in size
Procedure, shortened: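 Cells (SH-SY5Y, 2,000 per well) are seeded and left overnight at 37 C. Compound is added for 30 min, then DTNB and acetylthiocholine for a further 90 min at 37 C before absorbance-based thiocholine detection.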

[2] = target: Acetylcholinesterase (Homo sapiens) (UniProt P22303); assay: Acetylcholinesterase (AChE) small molecule antagonists: enzyme-based qHTS assay (AID 1347397); conditions: Potency: AChE enzyme activity inhibition; outcome: AChE enzyme activity inhibition; also: nearly all actives have a fitted effect of over 55% in size
Procedure, shortened: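 Absorbance-based detection of thiocholine with DTNB served as the read-out. Recombinant human AChE was exposed to compound for 30 min at RT before a 10 min RT incubation with acetylthiocholine.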

[3] = target: Acetylcholinesterase (Homo sapiens) (UniProt P22303); assay: Acetylcholinesterase (AChE) small molecule antagonists: fluorescence cell-based qHTS assay (AID 1347398); conditions: Potency: AChE activity; outcome: AChE activity; also: nearly all actives have a fitted effect of over 50% in size
Procedure, shortened: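 Fluorimetric cell-based assay: intact SH-SY5Y cells, 30 min compound preincubation at 37 C, acetylthiocholine substrate with thiol probe Thiolite Green, 40 min RT development, fluorescence 490/520 nm.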

[4] = target: Acetylcholinesterase (Homo sapiens) (UniProt P22303); assay: Acetylcholinesterase (AChE) small molecule antagonists: enzyme-based qHTS assay with human liver microsomes (AID 1347399); conditions: Potency: qHTS inhibition; outcome: qHTS inhibition; also: nearly all actives have a fitted effect of over 60% in size
Procedure, shortened: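 Recombinant human AChE (50 mU/mL in the enzyme mix) and human liver microsomes (0.25 mg/mL final) were preincubated with compound and NADPH (0.25 mg/mL final) for 30 min at 37 C. Acetylthiocholine/DTNB was then added; thiocholine was read colorimetrically after 10 min at room temperature.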
% is scaled to controls: 0 for no effect and ±100 for the full control effect.

Acetylcholinesterase (Homo sapiens), sequence (P22303 whole entry, looked up): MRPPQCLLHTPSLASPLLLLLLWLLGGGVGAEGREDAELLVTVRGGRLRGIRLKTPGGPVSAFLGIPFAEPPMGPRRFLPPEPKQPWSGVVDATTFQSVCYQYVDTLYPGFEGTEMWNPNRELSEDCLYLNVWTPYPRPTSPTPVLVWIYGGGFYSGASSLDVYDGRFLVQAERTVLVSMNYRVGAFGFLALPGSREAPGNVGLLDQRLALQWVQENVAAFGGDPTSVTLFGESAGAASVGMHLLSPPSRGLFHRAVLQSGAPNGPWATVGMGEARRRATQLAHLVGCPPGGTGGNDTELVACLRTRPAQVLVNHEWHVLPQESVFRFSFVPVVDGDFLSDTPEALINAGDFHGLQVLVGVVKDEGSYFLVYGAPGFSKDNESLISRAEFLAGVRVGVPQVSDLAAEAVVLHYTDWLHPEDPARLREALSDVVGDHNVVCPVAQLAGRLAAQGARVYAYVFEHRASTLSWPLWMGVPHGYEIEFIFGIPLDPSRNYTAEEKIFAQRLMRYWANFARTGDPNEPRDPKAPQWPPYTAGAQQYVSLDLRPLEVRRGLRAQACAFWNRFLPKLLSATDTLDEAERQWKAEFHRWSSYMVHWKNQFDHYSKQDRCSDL

CC1CCc2nccnc21 (centres undefined)
inactive: Potency [1] | Potency [2] | Potency [3] | Potency [4]

CCCCCCCC/C=C/CCCOC(C)=O
inactive: Potency [1] | Potency [2] | Potency [3] | Potency [4]

CCOC(=O)CCc1ccccc1
inactive: Potency [1] | Potency [2] | Potency [3] | Potency [4]

NCCCNCCSP(=O)(O)O
inactive: activity, negative = inhibition [1] 2.88% [at 10.5 µM] | activity change, negative = inhibition [2] -0.97% [at 10.5 µM] | activity change, negative = inhibition [3] 1.49% [at 10.5 µM] | activity change, negative = inhibition [4] 5.32% [at 10.5 µM]

CC(O)C(C)O (centres undefined)
inactive: Potency [1] | Potency [2] | Potency [3] | Potency [4]

CNC(C)=O
inactive: Potency [1] | Potency [2] | Potency [3] | Potency [4]

CCCCCCCCCI
inactive: Potency [1] | Potency [2] | Potency [3] | Potency [4]

O=C1c2ccccc2-c2ccccc21
inactive: Potency [1] | Potency [2] | Potency [3] | Potency [4]

Cc1ccccc1C#N
inactive: Potency [1] | Potency [2] | Potency [3] | Potency [4]

COc1c(N2CCNC(C)C2)c(F)cc2c(=O)c(C(=O)O)cn(C3CC3)c12 (centres undefined)
inactive: Potency [1] | Potency [2] | Potency [3] | Potency [4]

Nc1nc(-c2ccccc2)c(Br)c(=O)[nH]1
inactive: Potency [1] | Potency [2] | Potency [3] | Potency [4]

CCCCCCCCCCCCCCCS(=O)(=O)Oc1ccccc1
inactive: Potency [1] | Potency [2] | Potency [3] | Potency [4]

CCCCCCCCCCCCSC
inactive: Potency [1] | Potency [2] | Potency [3] | Potency [4]

O=c1cc(CO)occ1O
inactive: Potency [1] | Potency [2] | Potency [3] | Potency [4]

CC(C)(C)C1CCC(CC2=C(O)c3ccccc3C(=O)C2=O)CC1 (centres undefined)
inactive: Potency [1] | Potency [2] | Potency [3] | Potency [4]

CC(C)COC(=O)CC(C(=O)OCC(C)C)S(=O)(=O)O (centres undefined)
inactive: Potency [1] | Potency [2] | Potency [3] | Potency [4]
